TDP1 cell noCPT: qHTS for Inhibitors of human tyrosyl-DNA phosphodiesterase 1 (TDP1): qHTS in cells in absence of CPT; Potency, µM (doses to about 46.2 µM), for inactives: at the top dose activity change, negative = growth inhibition, hits mostly inhibitors; 15% of 420,000 active; DT40 Tdp1-/- hTDP1 cells, no CPT, ATP luminescence, 48 h; also: % is scaled to controls: 0 for no effect and ±100 for the full control effect; nearly all actives have a fitted effect of over 55% in size
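Growth of hTDP1-complemented DT40 Tdp1-knockout cells is measured by ATP luminescence after at least 48 hr compound exposure at 37 °C, with DMSO substituting for the 20 nM CPT used in the parallel screen.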
DT40 TDP1 CPT: qHTS for Inhibitors of human tyrosyl-DNA phosphodiesterase 1 (TDP1): qHTS in cells in presence of CPT; Potency, µM (doses to about 46.2 µM), inactives show at the highest dose activity change, negative = growth inhibition, hits mostly inhibitors; 12% of 420,000 active; chicken DT40 Tdp1-/-;hTDP1 cells + 20 nM CPT, ATP luminescence, 48 h; AID 686979, 2013; also: % is scaled to controls: 0 for no effect and ±100 for the full control effect; nearly all actives have a fitted effect of over 55% in size
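Cell growth measured by CellTiter-Glo luminescence after a minimum 48 h, 37 C compound exposure with 20 nM CPT in Tdp1-knockout DT40 cells stably expressing hTDP1, seeded 400/well; qHTS titration format.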
HepG2 viability: qHTS for Inhibitors of TGF-b: Cytotox Counterscreen; 0.76% of 410,000 active; HepG2 CAGA-GFP viability, ATP luminescence, 18 h; AID 588856, 2011; Potency, µM (highest dose often 46.1 µM), without a hit: top-dose activity change, negative = cytotoxicity, most hits filed as cytotoxic
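CellTiter-Glo luminescence gave cytotoxicity after 18 hours at 37 degrees C. The cells were HepG2 CAGA-GFP in 1% FBS DMEM, stimulated with 500 pg/mL TGF-beta after compound addition. %Activity was normalised to no-cell wells (complete cell-killing) and DMSO (no toxicity), and curves were fitted and classified.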
ATXN2 expr inh: Primary qHTS for Inhibitors of ATXN expression. 0.72% of 360,000 active. HEK-293 ATXN2-luciferase reporter, luminescence, 24 h. Potency, µM (series often up to 57 µM), for inactives: at the highest dose activity change, negative = inhibition, most hits filed as inhibitors. AID 1745845, 2022; also: % is scaled to controls: 0 for no effect and ±100 for the full control effect; nearly all actives have a fitted effect of over 55% in size
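qHTS (up to 57 uM final) was run with 24 h compound exposure of reporter cells at 37 °C. Each well was multiplexed: SteadyGlo luminescence measured ATXN2-luciferase expression after a fluorogenic Gly-Phe-AFC viability readout (25 uM final).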
TGFb inhibitor: qHTS for Inhibitors of TGF-b; 1.2% of 410,000 active; AID 588855, 2011; Potency, µM (doses to about 46.1 µM), for the others: top-dose activity, negative = inhibition, hits mostly inhibitors; HepG2 CAGA-GFP TGF-b/SMAD3 reporter, GFP fluorescence, 18 h; TGF-beta stimulated, 500 pg/mL final; also: % is scaled to controls: 0 for no effect and ±100 for the full control effect; nearly all actives have a fitted effect of over 65% in size
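Using HEPG2 CAGA-GFP reporter cells at 1000 cells/well, we pinned test compounds, stimulated with recombinant TGF-beta (500 pg/mL final) and measured total well GFP after 18 h.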
ATXN viability: Viability Counterscreen for Primary qHTS for Inhibitors of ATXN expression | S2 cells (HEK-293 line with an ATXN2-luciferase reporter) viability, CellTiter-Fluor protease fluorescence, 24 h | 0.49% of 400,000 active | Potency, µM (top dose mostly 56.7 µM), hits mostly cytotoxic; also: nearly all actives have a fitted effect of over 40% in size
Starred values were filed as active, the others as inactive; i = inactive; ? = inconclusive; . = no result given; ! = not active in a repeat; [ ] = dose if it differs, or a comment. Sampled rows, rich in hits. Any-hit rate of the full collection: about 17%. Calls follow the shape of the dose curve; as a rule, active = well fitted curve in the direction sought with a large enough effect; inconclusive = small, poorly fitted or top-dose-only effect, or another doubt; inactive = no such curve, though single readings can be large; an effect the other way counts as inactive or inconclusive. Potency is read from the fitted curve at half-maximal effect.

SMILES	TDP1 cell noCPT	DT40 TDP1 CPT	HepG2 viability	ATXN2 expr inh	TGFb inhibitor	ATXN viability
CC(C)Cc1nc2cc(NS(=O)(=O)N(C)C)cc(C(=O)N3CCc4sccc4C3)c2n1C	0.0%	5.1%	.	.	.	?
N=c1c2c(-c3ccccc3)c(-c3ccccc3)n(Cc3ccco3)c2ncn1CCCO	23.1µM*	13µM*	17.8µM*	-36.7%	25.1µM*	i
Cc1ccc(CN2CCSc3ccc(C(=O)NC4CCCC4)cc32)cc1	?	16.4µM*	-6.7%	6.7%	-0.5%	i
COc1ccc(N2CCN(C(=O)c3ccc4c(=O)n(CCc5ccc(OC)c(OC)c5)c(=O)[nH]c4c3)CC2)cc1	16.4µM*	14.6µM*	5.0%	-28.1%	-4.5%	?
CCCn1c(CCC(=O)Nc2cccc(CC)c2)nc2cccnc21	?	16.4µM*	-16.6%	-29.6%	6.5%	i
O=C(CC1OC(=O)c2ccccc21)Nc1ccc(Cl)c(S(=O)(=O)N2CCCCC2)c1 (centres undefined)	?	?	8.91µM*	-5.3%	0.0%	i
COc1ccccc1C(=O)NNC(=O)c1cccc(F)c1	-14.4%	13.3%	-51.3%	?	-24.5%	i
COc1cc(-c2noc(C)c2C(=O)NCCO)cc(OC)c1OC	-6.4%	1.2%	-5.2%	3.1%	-10.8%	i
CCOC(=O)C(C)Sc1nnc2ccc3ccccc3n12 (centres undefined)	?	-0.7%	-0.4%	.	-52.6%	.
CN(C)S(=O)(=O)c1ccc(C(=O)NCC(C)(C)CN=C2NS(=O)(=O)c3ccccc32)cc1	-22.8%	-7.9%	-15.9%	3.2%	1.0%	i
Cc1nc2c(Br)cc(Br)cc2cc1O	?	?	-33.7%	2.1%	?	i
N#CC1=C(N)Oc2n[nH]c(-c3cccnc3)c2C1c1ccc([N+](=O)[O-])o1 (centres undefined)	2.91µM*	3.66µM*	-64.5%	-22.7%	?	?
Cc1ccccc1NC(=S)NCc1cccs1	?	-6.4%	-0.4%	1.3%	-2.1%	i
CCOc1ccc(CNC(=O)c2ccc3nc(C(C)C)oc3c2)cc1	-14.9%	-3.7%	0.1%	.	4.2%	.
Cc1cc(C)c(-c2n[nH]c3c2C(c2ccccc2F)N(Cc2ccco2)C3=O)c(O)c1 (centres undefined)	20.6µM*	20.6µM*	-99.1%	.	?	.
COc1ccc2nc(/N=C/c3c(C)[nH]n(-c4ccc(C)cc4)c3=O)sc2c1	?	13µM*	8.91µM*	4.3%	-23.4%	i
CCc1ccc(NC(=O)C2CCCN(c3nn4cc(-c5ccc(OC)cc5)nc4s3)C2)cc1 (centres undefined)	13µM*	?	-7.2%	.	-24.6%	.
COc1cccc(CNC(=O)CCC2CCCN(c3cc(C)nc(N4CCCC4)n3)C2)c1 (centres undefined)	?	?	-8.1%	-17.7%	20.0%	i
COc1ccc(C2=NN(C(=O)CSc3ncccn3)C(c3ccc(OC)cc3)C2)cc1 (centres undefined)	?	?	-10.3%	-1.9%	1.0%	i
Cc1ccc(C(=O)N/N=C(\CC(C)C)c2ccccc2)cc1	20.6µM*	?	11.2%	10.2%	-2.5%	i
COc1cccc2[nH]c(C(=O)NN)c(N)c12	16.4µM*	?	-4.1%	-12.0%	2.8%	?
CCC1=C(OC(=O)N(CC)CC)N2C(=O)OC(=NCC(=O)OC)[C@]2(Cc2ccccc2)[C@H]2C1=CC[C@H]1C(=O)N(c3ccccc3)C(=O)[C@H]12	?	?	9.7%	-2.8%	?	i
Cc1cc(C)n(-c2nnc(Nc3ccc(C)c(C)c3)c3ccccc23)n1	-15.2%	?	-28.7%	0.3%	-13.2%	i
Nc1ccc(Nc2nc(-c3cc4ccccc4oc3=O)cs2)cc1	8.2µM*	18.4µM*	-11.1%	-10.7%	?	?
COc1ccc(Cc2c(C(C)(C)C)nc3c(C)cc(Br)cn23)c(C)c1	23.1µM*	18.4µM*	-24.7%	-20.8%	-14.1%	?
SMILES	TDP1 cell noCPT	DT40 TDP1 CPT	HepG2 viability	ATXN2 expr inh	TGFb inhibitor	ATXN viability
Cc1c(C(=O)N2CCOc3ccc(Cl)cc3C2)sc2ncnc(NCCc3ccccn3)c12	?	-10.7%[9.04 µM]	.	.	.	i
COc1cccc(CN(C)C(=O)Cc2c[nH]c3ccccc23)c1OC	16.4µM*	?	-5.0%	9.5%	2.3%	i
Cc1cc(S(=O)(=O)Nc2cc3c(cc2N2CCOCC2)n(C)c(=O)c(=O)n3C)ccc1F	-26.5%	-15.4%	1.5%	7.8%	-7.2%	i
Cn1c(SCC2CCCO2)nnc1C1CCN(Cc2ccccc2O)CC1 (centres undefined)	-4.8%	8.8%[9.04 µM]	.	.	.	i
Cc1cc(C)c(S(=O)(=O)N2CCOC2CNC(=O)C(=O)NCCCN2CCOCC2)c(C)c1 (centres undefined)	-2.2%	4.3%	4.7%	0.9%	-0.6%	i
Cc1ccccc1-n1cnc2c(sc3nc(N4CCOCC4)c4c(c32)CCCC4)c1=O	14.6µM*	18.4µM*	1.1%	?	16.0%	i
Cc1cc(Cl)ccc1OC(C)C(=O)NN1C(=O)c2ccccc2C1=O (centres undefined)	-9.5%	3.1%	-15.9%	3.0%	-4.3%	i
CSc1cccc(NC(=O)C2CCN(S(=O)(=O)c3ccc(F)cc3)CC2)c1	20.6µM*	?	-40.6%	-22.5%	-28.4%	?
O=[N+]([O-])c1cc(C(F)(F)F)ccc1NCCCCNS(=O)(=O)c1ccc2ccccc2c1	23.1µM*	20.6µM*	2.0%	-9.9%	-22.1%	?
Cc1ccc(-n2nc3c(N4CCC(C(=O)NCCC(C)C)CC4)nnc(C)c3c2C)cc1	?	16.4µM*	-9.3%	-5.4%	?	i
Cc1ccn(C(=O)c2ccc(NC(=O)C3CC3)cc2)n1	?	-6.8%	-4.8%	.	-3.7%	i
COc1cc(C(C)=NNC(=O)c2ccncc2)ccc1O	-6.9%	-3.0%	-5.1%	-0.6%	9.9%	i
Cc1ccc(C)c(Cn2c(=O)n(-c3ccc(Cl)cc3)c(=O)c3c4c(sc32)CCC4)c1	-7.5%	-23.4%	6.1%	5.9%	?	i
Nc1[nH]c(C(=O)c2ccccc2)c(-c2cccc3ccccc23)c1C(=O)NCc1ccccc1	23.1µM*	?	.	20.1%	.	i
O=C(O)/C=C/C(=O)NCCCc1ccccc1	?	?	-8.7%	.	-1.9%	i

Compound activity: PubChem BioAssay, National Center for Advancing Translational Sciences (NCATS)
